According to PubChem BioAssay (EPA / NIEHS):
Inconclusive results are not listed. Active and inactive are the calls of the source. The calls were made as follows: active = hit-call score of the fitted dose curve at least 0.9, where 1 is the maximum; inconclusive = response in the unintended direction; inactive = score below 0.9.

What was measured:
[1] = TOX21_p53_BLA_p2_viability: Viability Assessment in the Tox21 HCT-116 p53 Agonism Beta-lactamase Assay, Phase 2 (AID 2283591);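 also: compound exposure lasted 16 h at 37 °C; actives lower the ATP signal meaning cytotoxicity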
Summary of the method: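 HCT116 p53-bla cells, 4000/well, dosed after 5 h plating (217-fold dilution of DMSO stocks) and incubated 16 h at 37C. Viability taken as cellular ATP by CellTiter-Glo luminescence after 30 min RT; signal loss marks cytotoxicity.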

[2] = molecular target: Cellular tumor antigen p53 (Homo sapiens) (UniProt P04637); experiment: TOX21_p53_BLA_p2_ratio: Tox21 HCT-116 p53 Agonism Beta-lactamase Assay, Ratio, Phase 2 (AID 2283592)
Summary of the method: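 Human colon HCT116 cells with an inducible p53 beta-lactamase reporter are exposed to test chemicals for 16 h at 37C. Reporter induction is read as the 460/530 nm emission ratio after CCF4-AM loading, normalized to DMSO.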

[3] = TOX21_p53_BLA_p3_viability: Viability Assessment in the Tox21 HCT-116 p53 Agonism Beta-lactamase Assay, Phase 3 (AID 2283593);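 also: cells exposed to compound for 16 h before reading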
Summary of the method: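 HCT116 cells, 4000/well, dosed 5 h after plating by pin transfer (217-fold dilution from DMSO stock) and incubated 16 h at 37C, 5% CO2. Viability read as ATP luminescence with CellTiter-Glo after 30 min at room temperature.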

[4] = molecular target: Cellular tumor antigen p53 (Homo sapiens) (UniProt P04637); experiment: TOX21_p53_BLA_p3_ratio: Tox21 HCT-116 p53 Agonism Beta-lactamase Assay, Ratio, Phase 3 (AID 2283596)
Summary of the method: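 HCT116 p53-bla cells (4000/well) given compound in DMSO (217-fold dilution) after 5 h, incubated 16 h at 37C. CCF4-AM substrate 2 h at room temperature; 460/530 nm emission ratio, gain fitted against DMSO.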

[5] = molecular target: Cellular tumor antigen p53 (Homo sapiens) (UniProt P04637); experiment: TOX21_p53_BLA_p5_ratio: Tox21 HCT-116 p53 Agonism Beta-lactamase Assay, Ratio, Phase 5 (AID 2283599)
Summary of the method: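 HCT-116 p53-bla cells (4000/well) plated 5 h, dosed with compound (217-fold DMSO dilution) for 16 h at 37 C; CCF4-AM substrate 2 h at room temperature. Activity is the 460/530 nm emission ratio (405 nm excitation), fitted in gain-of-signal direction versus DMSO.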

[6] = TOX21_p53_BLA_p5_viability: Viability Assessment in the Tox21 HCT-116 p53 Agonism Beta-lactamase Assay, Phase 5 (AID 2283600)
Summary of the method: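 Seeded cells (4000/well) settle 5 h before compound addition. Plates then incubate 16 h at 37C, receive FRET substrate for 2 h, and finally CellTiter-Glo, with luminescence measured after a 30 min room-temperature incubation.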

[7] = molecular target: Cellular tumor antigen p53 (Homo sapiens) (UniProt P04637); experiment: TOX21_p53_BLA_p4_ratio: Tox21 HCT-116 p53 Agonism Beta-lactamase Assay, Ratio, Phase 4 (AID 2283601)
Summary of the method: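 HCT-116 p53 beta-lactamase reporter cells (4000/well) preincubated 5 h, then compound (217-fold dilution of DMSO stock) for 16 h at 37C. CCF4-AM substrate added 2 h at room temperature; 460/530 nm emission ratio fitted upward versus DMSO.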

[8] = TOX21_p53_BLA_p4_viability: Viability Assessment in the Tox21 HCT-116 p53 Agonism Beta-lactamase Assay, Phase 4 (AID 2283597);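 also: hits lower the luminescence signal meaning cytotoxicity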
Summary of the method: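 Luminescent ATP readout (CellTiter-Glo, 30 min, room temperature) in the same wells as the p53 bla ratio. HCT116 cells were treated for 16 h at 37C with DMSO-dissolved compounds.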

PGR (gene 5241) [9] = molecular target: PGR (gene 5241) (UniProt P06401); experiment: TOX21_PR_BLA_Followup_Antagonist_ratio: Tox21 HEK293 Progesterone Receptor (PR) Antagonism Beta-lactamase Follow-Up Assay, Ratio (AID 2283934)
Summary of the method: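 HEK293T PR-UAS-bla, 2% CS-FBS; 6 hr plating, then cpd + R5020 (1 nM final), 16 hr 37C/5% CO2. B/G FRET substrate 2 h RT. Ratio ch2/ch1 vs DMSO; CellTiter-Glo viability multiplexed, autofluorescence checked.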

[10] = TOX21_PR_BLA_Followup_Agonist_viability: Viability Assessment in the Tox21 HEK293 Progesterone Receptor (PR) Agonism Beta-lactamase Follow-Up Assay (AID 2283935);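 also: cells exposed to compound for 16 hr at 37 °C; signal loss means lower viability so actives are cytotoxic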
Summary of the method: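 HEK293T PR-UAS-bla, 3,000 cells/well, 2% CS-FBS; 6 hr pre-incubation; cpd in DMSO, 16 hr 37C; LiveBLAzer 2 hr RT, then CellTiter-Glo 30 min RT, luminescence. Decrease = lost viability.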

[11] = TOX21_PR_BLA_Followup_Antagonist_viability: Viability Assessment in the Tox21 HEK293 Progesterone Receptor (PR) Antagonism Beta-lactamase Follow-Up Assay (AID 2283936);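 also: hits lower the luminescence signal meaning cytotoxicity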
Summary of the method: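 PR-UAS-bla HEK293T cells (3,000/well, 2% charcoal-stripped FBS) given compound plus R5020 agonist, 16 h at 37C. CellTiter-Glo added after bla read, 30 min at room temperature; luminescence loss indicates cytotoxicity.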

PGR (gene 5241) [12] = molecular target: PGR (gene 5241) (UniProt P06401); experiment: TOX21_PR_LUC_Followup_Antagonist: Tox21 HEK293 Progesterone Receptor (PR) Antagonism Luciferase Follow-Up Assay (AID 2283938);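 also: curve fitted upward as signal gain over DMSO baseline despite antagonist label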
Summary of the method: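 Luciferase reporter in HEK293-PR-A-luc cells: 16 h compound treatment at 37C, ONE-Glo luminescence detection, DMSO as negative control and baseline.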

[13] = TOX21_PR_LUC_Followup_Agonist_viability: Viability Assessment in the Tox21 HEK293 Progesterone Receptor (PR) Agonism Luciferase Follow-Up Assay (AID 2283941);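 also: loss of signal means cytotoxicity so actives lower viability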
Summary of the method: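 Cells were kept 5 days in charcoal-stripped serum medium before plating HEK293-PR-A-luc at 3,000 cells/well. After 5 h they received DMSO-dissolved compound and incubated 16 h at 37C. Viability was taken from CellTiter-Glo ATP luminescence.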

Measured: AC50

Chain of Cellular tumor antigen p53 (Homo sapiens) (P04637 whole entry, looked up): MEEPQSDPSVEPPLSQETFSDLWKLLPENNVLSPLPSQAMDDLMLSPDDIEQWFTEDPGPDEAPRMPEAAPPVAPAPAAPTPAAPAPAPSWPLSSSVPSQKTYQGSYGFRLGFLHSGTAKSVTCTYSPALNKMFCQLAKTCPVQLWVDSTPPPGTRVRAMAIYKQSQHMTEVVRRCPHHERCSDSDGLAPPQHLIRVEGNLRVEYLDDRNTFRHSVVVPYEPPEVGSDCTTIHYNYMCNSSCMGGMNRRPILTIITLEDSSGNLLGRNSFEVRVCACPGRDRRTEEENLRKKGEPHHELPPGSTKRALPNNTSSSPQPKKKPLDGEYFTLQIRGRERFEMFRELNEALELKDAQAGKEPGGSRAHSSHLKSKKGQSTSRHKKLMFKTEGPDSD
Chain of PGR (gene 5241) (P06401 whole entry, looked up): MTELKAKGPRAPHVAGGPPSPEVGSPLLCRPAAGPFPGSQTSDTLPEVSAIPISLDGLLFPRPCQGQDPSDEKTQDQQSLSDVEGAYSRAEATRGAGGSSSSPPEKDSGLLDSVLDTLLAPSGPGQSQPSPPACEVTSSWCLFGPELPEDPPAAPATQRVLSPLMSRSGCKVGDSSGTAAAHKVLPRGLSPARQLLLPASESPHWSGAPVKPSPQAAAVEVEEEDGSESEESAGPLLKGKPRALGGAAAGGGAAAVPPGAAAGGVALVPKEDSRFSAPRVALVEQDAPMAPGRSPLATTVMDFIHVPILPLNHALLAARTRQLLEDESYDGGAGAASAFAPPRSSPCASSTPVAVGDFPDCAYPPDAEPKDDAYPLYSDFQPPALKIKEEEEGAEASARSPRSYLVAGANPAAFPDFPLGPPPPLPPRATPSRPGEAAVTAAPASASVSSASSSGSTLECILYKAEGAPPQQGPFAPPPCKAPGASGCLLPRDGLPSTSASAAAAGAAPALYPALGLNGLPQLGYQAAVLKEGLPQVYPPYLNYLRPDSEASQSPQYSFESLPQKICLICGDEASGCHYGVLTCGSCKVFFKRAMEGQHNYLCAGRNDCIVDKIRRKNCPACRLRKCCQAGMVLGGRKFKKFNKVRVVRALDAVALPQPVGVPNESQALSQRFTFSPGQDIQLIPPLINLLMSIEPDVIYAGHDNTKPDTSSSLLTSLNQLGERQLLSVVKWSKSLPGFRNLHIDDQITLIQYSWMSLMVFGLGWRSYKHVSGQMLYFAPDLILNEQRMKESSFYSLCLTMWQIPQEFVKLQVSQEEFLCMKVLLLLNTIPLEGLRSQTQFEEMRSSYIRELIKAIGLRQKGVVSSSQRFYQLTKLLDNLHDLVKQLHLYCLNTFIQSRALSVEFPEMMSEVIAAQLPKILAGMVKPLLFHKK

CN1C(=O)NC(=O)C(C)(C2=CCCCC2)C1=O (configuration not stated)
inactive: [1] | [2] | [3] | [4] | [5] | [6] | [7]

CCOP(=O)(OCC)SCCSCC (tested in a mixture with another compound)
inactive: [1] | [2] | [3] | [4] | [5] | [7]

FC(F)OC(F)(F)C(F)Cl (configuration not stated)
inactive: [1] | [2] | [3] | [4] | [7]

N#CC(C#N)=C(C#N)C#N
inactive: [1] | [2] | [3] | [4] | [6]

C[C@]12N[C@H](Cc3ccccc31)c1ccccc12
inactive: [1] | [2] | [3] | [4] | [6] | [7]

C[C@]12CC[C@@H]3c4ccc(OC(=O)N(CCCl)CCCl)cc4CC[C@H]3[C@@H]1CC[C@@H]2O
active: [2] 24.6 µM | [4] 29 µM | [5] 25.2 µM | [7] 31.9 µM
inactive: [1] | [3]

CC(=O)OCC(=O)[C@H]1CC[C@H]2[C@@H]3CC[C@H]4C[C@H](O)CC[C@]4(C)[C@H]3C(=O)C[C@]12C
inactive: [1] | [2] | [3] | [8] | [5] | [6] | [7]

COc1cccc(C(=O)CCN[C@@H](C)[C@H](O)c2ccccc2)c1
inactive: [1] | [2] | [3] | [8] | [5] | [6] | [7]

CCCCC#N
inactive: [1] | [2] | [3] | [8] | [6] | [7]

CCOP(=S)(OCC)Oc1cc(-c2ccccc2)on1
inactive: [1] | [2] | [3] | [8] | [5]

C[C@]12CC[C@H]3[C@@H](CCC4=CC(=O)CC[C@@H]43)[C@@H]1CC[C@@H]2O
not listed: [4] | [6] | [7]
inactive: all other assays above

Cc1nc2ccccc2c(=O)n1-c1ccccc1Cl
inactive: [1] | [2] | [3] | [8] | [6]

COc1ccc(CN2CCNCC2)c(OC)c1OC
inactive: [1] | [2] | [3] | [8] | [6] | [7]

COC(=O)C(C)N(C(=O)c1ccco1)c1c(C)cccc1C (configuration not stated)
inactive: [1] | [2] | [3] | [8] | [5]

CNC(C)[C@@H]1CC[C@@H](N)[C@@H](O[C@H]2[C@H](O)[C@@H](O[C@H]3OC[C@](C)(O)[C@H](NC)[C@H]3O)[C@H](N)C[C@@H]2N)O1 (some centres not stated) (tested in a mixture with another compound)
inactive: [1] | [2] | [3] | [4] | [6]

CC(=O)[C@H]1CC[C@H]2[C@@H]3CC[C@H]4C[C@](C)(O)CC[C@]4(C)[C@H]3CC[C@]12C
inactive: [1] | [2] | [3] | [8] | [5] | [7]

CC(=O)OC1(c2ccccc2)CCN(CCc2ccccc2)CC1
inactive: [1] | [2] | [3] | [8] | [7]

CCc1cc(OC)c(C[C@@H](C)N)cc1OC
inactive: [1] | [2] | [3] | [8] | [5] | [7]

CC(=O)O[C@H]1C[C@H](O[C@H]2[C@@H](O)C[C@H](O[C@H]3[C@@H](O)C[C@H](O[C@H]4CC[C@@]5(C)[C@H](CC[C@@H]6[C@@H]5C[C@@H](O)[C@]5(C)[C@@H](C7=CC(=O)OC7)CC[C@]65O)C4)O[C@@H]3C)O[C@@H]2C)O[C@H](C)[C@H]1O[C@@H]1O[C@H](CO)[C@@H](O)[C@H](O)[C@H]1O
active: [1] 0.109 µM | [3] 0.0857 µM | [8] 0.121 µM | [6] 0.0758 µM
inactive: [2] | [5] | [7]

NC(=O)CI
inactive: [1] | [2] | [3] | [4] | [5] | [7]

C[N+](C)(C)C
inactive: [1] | [2] | [3] | [8] | [5] | [6]

CC[C@H]1[C@@H]2C[C@H]3[C@@H]4N(C)c5ccccc5[C@]45C[C@@H](C2C5O)N3[C@@H]1O (some centres not stated)
inactive: [1] | [2] | [3] | [8] | [6] | [7]

OC(O)C(Cl)(Cl)Cl
inactive: [1] | [2] | [3] | [8] | [5] | [6] | [7]

c1ccccc1
inactive: [1] | [2] | [3] | [4] | [7]

O=CC(Br)(Br)Br
active: [2] 82.7 µM | [5] 29.9 µM
inactive: [1] | [3] | [4] | [7]

Clc1c(Cl)c(Cl)c(Cl)c(Cl)c1Cl
inactive: [1] | [2] | [3] | [8] | [6] | [7]

COC1=CC(=O)O[C@@H](CCc2ccccc2)C1
inactive: [1] | [2] | [3] | [8] | [5] | [6] | [7]

COc1cc(CC(C)N)c(OC)cc1Br (configuration not stated)
inactive: [1] | [2] | [3] | [8] | [5] | [6] | [7]

CC(C)(C)NCC(O)c1cc(Cl)c(N)c(C(F)(F)F)c1 (configuration not stated)
inactive: [1] | [2] | [3] | [8] | [6] | [7]
